Source: the supplement of paper PMC11577813, “Eurasian spruce bark beetle detects lanierone using a highly expressed specialist odorant receptor, present in several functional sensillum types” (BMC Biology, 2024)
± gives the standard deviation of the averaged measurements.

Test system: (4S)-cis-verbenol A-neuron OSN class
Assay: net action potential response of A-neuron (blank-subtracted) (spikes/s (Hz)); higher = stronger excitation
Settings: 10 µg on filter paper; neuron: A neuron (large spike amplitude)
Protocol: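 Single sensillum recordings from antennal olfactory sensilla of live adult Ips typographus. Each compound was 10 µg in paraffin oil on filter paper, delivered as a 0.5 s puff. Net response = spikes in the first 0.5 s of response minus the 0.5 s pre-stimulus count, doubled to give Hz, with blank response subtracted. Values are for the large-spike A-neuron class of each of seven sensillum types that co-house the lanierone B-neuron; N = 1-4 sensilla, averaged.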

Row | Compound | net action potential response
1 | CC(=O)OCCc1ccccc1 [2-Phenethyl acetate] | -2 ± 4
2 | COc1ccc(C)cc1OC [3,4-Dimethoxytoluene] | -2.67 ± 2.3
3 | CC(=O)OCc1ccccc1 [Benzyl acetate] | 1.33 ± 8.1
4 | CC1(C)C2CC=C(CO)C1C2 (racemic) [(±)-Myrtenol] | 4.67 ± 1.1
5 | C=C1CCC2(C(C)C)CC12 (racemic) [(±)-Sabinene] | -4 ± 7.2
6 | Cc1ccc(C(C)C)cc1 [p-Cymene] | -2 ± 4
7 | CCC/C=C\CO | 1.33 ± 4.2
8 | CCC/C=C/C=O [(E)-hex-2-enal] | 4 ± 10
9 | CC[C@H]1O[C@]2(C)CCC[C@H]1O2 (racemic) [(±)-exo-Brevicomin] | -3.33 ± 4.2
10 | CC1=CCC2CC1C2(C)C (stereo not drawn) [(-)-α-Pinene] | -2.67 ± 3.1
11 | C=C(C)[C@@H]1CC=C(C)CC1 [(-)-Limonene] | 0.667 ± 8.1
12 | CCC(C)CO (racemic) [(±)-2-Methyl-1-butanol] | -1.33 ± 4.2
13 | CC1=CCC(C(C)C)=CC1 [γ-Terpinene] | -5.33 ± 4.2
14 | CCCCCC(O)CC (racemic) [(±)-3-Octanol] | -6.67 ± 1.1
